# About 83,000 compounds went through this panel and 20% of them were active in at least one assay; those are over-represented in the sample as a whole.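 Note: values are percent growth. 100 is the growth of untreated cells, values between 100 and 0 indicate rising inhibition; between -100 and 0 indicates cell death.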 Values without a mark were called inactive. The source made the active and inactive calls. How the source made its calls: active means growth percent below 10; inactive means the rest.
# Tested on: HL-60(TB) leukemia
# Test: NCI-60 one-dose screen, 48 h (100 = growth as untreated, 0 = no growth, -100 = all killed)
# Details: 10 µM unless noted
row,Structure (SMILES),growth
1,COc1ccc(S(=O)(=O)Nc2cc(/C=C\c3cc(OC)c(OC)c(OC)c3)ccc2OC)cc1,-31.6% (active)
2,O=C(Nc1ccc(-c2ccnc(Nc3ccc(N4CCOCC4)cc3)n2)cc1)[C@@H]1CCCN1,39.8%
3,O=C1c2ccc3c4c(ccc(c24)C(=O)N1CCNCc1ccccc1)C(=O)N(CCNCc1ccccc1)C3=O,-34.6% (active)
4,Cc1cc(N(CCCNc2ccnc3cc(Cl)ccc23)Cc2ccco2)nc(N2CCN(C)CC2)n1,38%
5,C=C(C)[C@@H]1CC[C@]2(CNCCO)CC[C@]3(C)[C@H](CC[C@@H]4[C@@]5(C)CCC(N)[C@@](C)(CO)[C@@H]5CC[C@]43C)[C@@H]12 (stereo not given in full),-63.7% (active)
6,CC(C)COc1nc2c(c(=O)n(C)c(=O)n2C)n1C,97%
7,O=C(N/N=C/c1cc2ccccc2c2ccccc12)c1cc(O)c(O)c(O)c1,39.9%
8,Cc1csc(Nc2nc(-c3cccc(Cl)c3)nc(C(Cl)(Cl)Cl)n2)n1,-10.2% (active)
9,CCOC(=O)C1C(=O)OC2CCCCC21 (stereo not given),98.5%
10,c1ccc(OCCC[P+](c2ccccc2)(c2ccccc2)c2ccccc2)cc1,-57.3% (active)
11,CC(c1ccccc1)N(C)C (stereo not given),88.5%
12,COc1ccc(CCN2C(=O)/C(=C/c3ccc(C4Oc5ccccc5C5CC(c6ccccc6)=NN54)cc3)SC2=S)cc1 (stereo not given),97.7%
13,CCN(CC)C(=O)C[N+](C)(C)CCOC(c1ccccc1)c1ccccc1,97.5%
14,O=C1c2cccc(NCCN=Cc3cc([N+](=O)[O-])ccc3O)c2C(=O)c2c(NCCN=Cc3cc([N+](=O)[O-])ccc3O)cccc21,70.8%
15,N#Cc1c(NC(=O)c2ccco2)[n+]([O-])c2cc(Cl)c(Cl)cc2[n+]1[O-],91.8%
16,C[C@H]1[C@H]2C3=CC[C@@H]4[C@@]5(C)C/C(=C/c6ccncc6)C(=O)C(C)(C)[C@@H]5CC[C@@]4(C)[C@]3(C)CC[C@@]2(C(=O)N2CCN(C)CC2)CC[C@@H]1C,57.3%
17,COc1cc2c(c(OC)c1OC)C(=O)/C(=C/c1cc(C)c(O)c(C)c1)S2,13.6%
18,CC(C)(O)CC(=O)NCCn1ccc2ncnc(Nc3ccc(Oc4cccc(C(F)(F)F)c4)c(Cl)c3)c21,2.51% (active)
19,C=C1C(=O)O[C@H]2[C@H]1CC/C(CNC(=O)/C=C/c1ccc(Br)cc1)=C\CC[C@@]1(C)O[C@@H]21,-15.8% (active)
20,O=S(=O)(OCCO)c1ccccc1,107%

row,Structure (SMILES),growth
1,COc1cc2c(cc1OCCCOC1=C=C=C(c3ccc4c(c3)c3cc(-c5ccc(OCCCOc6cc7c(cc6OC)C(=O)N6CCC[C@H]6C=N7)cc5)ccc3n4S(=O)(=O)c3ccc(C)cc3)C=C1)N=C[C@@H]1CCCN1C2=O,10.5%
2,Cc1cc(=O)oc2cc(OCc3nn4c(Nc5nc6ccccc6s5)c(-c5ccccc5)nc4s3)ccc12,93.1%
3,COc1ccc(C)c2sc(N(Cc3cccnc3)C(=O)c3ccc(C#N)cc3)nc12,-6.46% (active)
4,CC1CCC2(C(=O)O)CCC3(C)C(=CCC4C5(C)CC(O)C(O)C(C)(CO)C5C(O)CC43C)C2C1C (stereo not given),118%
5,CCc1nc2ccccc2[nH]1,105%
6,COc1ccc(C(Cc2ccccc2)NCCN2CCOCC2)cc1 (stereo not given),93.8%
7,COc1ccc(OC)c(C2C(C#N)=C(N)Oc3cc(O)ccc32)c1 (stereo not given),88.6%
8,COc1ccc(/C=C2\CN(C(=O)C(Cl)Cl)C/C(=C\c3ccc(OC)c(OC)c3)C2=O)cc1OC,-11.4% (active)
9,COc1cc(-c2nc(SC(C)C)nc(Nc3ccccc3C)c2C#N)cc(OC)c1OC,103%
10,Cc1cccc(C)c1NCc1nnc(-c2ccco2)o1,97.5%
11,CCN(CC)CCCN1C(=O)c2c(c(C)c3c(oc4cc(OC)ccc43)c2C)C1=O,95%
12,COc1cc(NCCCN)c2ncccc2c1,68%
13,CCCCCCCCCCCCCCCCCCn1cc(COc2ccc(C=O)cc2)nn1,86.7%
14,O=C(O)c1cccc2c1C(=O)N(c1ccc3c(c1)Cc1ccccc1-3)C2=O,112%
15,Nc1nnc2cc(Cl)ccc2n1,145%
16,CCC1S/C(=N\N=C(/C)c2cccs2)N(c2ccccc2)C1=O (stereo not given),59.2%
17,CCN(CC)CCCNc1nc2ccccc2c2c(=O)c3cc(Cl)ccc3sc12,64.5%
18,COc1ccc(CNCCN2C(=O)c3ccc4c5c(ccc(c35)C2=O)C(=O)N(CCNCc2ccc(OC)c(OC)c2OC)C4=O)c(OC)c1OC,-43.2% (active)
19,CCNC(=O)c1[nH]cc(-c2ccc(OC)cc2)c1-c1cc(OC)cc(OC)c1,82.1%
20,C=C(C)[C@@H]1CC[C@]2(C)[C@H](CC=C3[C@@H]4CC(C)(C)CC[C@]4(C=O)CC[C@]32C)[C@@]1(C)CCCN,-3.43% (active)
